Source: the supplement of paper PMC6555819

Columns and labels:
Experiment in all cases: PBM binding z-score (relative to random genomic background probes); higher = stronger binding; sequences stand for … in GC…GCGATTGACAGCGTAGAATGAAGG
[1] = system: FXR:RXRa (NR concentration 270 nM, RXRa partner concentration 90 nM)
In short: (§1)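 For binding z-scores, the reference was random background probes on custom Agilent 4×180K protein-binding microarrays. These arrays were incubated 1 h with ligand-free nuclear receptor dimers in PBS pH 7.4, 2% milk, 0.02% Triton X-100, 1 mM DTT, 0.2 mg/mL BSA and 0.4 mg/ml salmon testes DNA. Fluorescence was scanned after antibody detection of each partner (one per run) and regression-normalized.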

[2] = system: LXRa:RXRa (NR concentration 270 nM, RXRa partner concentration 90 nM)
In short: as §1

[3] = system: LXRa homodimer (NR concentration 270 nM)
In short: as §1

[4] = system: LXRb:RXRa (NR concentration 270 nM, RXRa partner concentration 90 nM)
In short: as §1

[5] = system: LXRb homodimer (NR concentration 270 nM)
In short: as §1

[6] = system: PPARa:RXRa (NR concentration 270 nM, RXRa partner concentration 90 nM)
In short: as §1

[7] = system: PPARg:RXRa (NR concentration 180 nM, RXRa partner concentration 90 nM)
In short: as §1

[8] = system: PPARg:RXRa 270nM:90nM, anti-RXR (NR concentration 270 nM, RXRa partner concentration 90 nM)
In short: as §1

[9] = system: PPARg:RXRa 30nM:10nM, anti-RXR (NR concentration 30 nM, RXRa partner concentration 10 nM)
In short: as §1

[10] = system: PPARg:RXRa 90nM:30nM, anti-RXR (NR concentration 90 nM, RXRa partner concentration 30 nM)
In short: as §1

| Sequence | PBM binding z-score [1] | PBM binding z-score [2] | PBM binding z-score [3] | PBM binding z-score [4] | PBM binding z-score [5] | PBM binding z-score [6] | PBM binding z-score [7] | PBM binding z-score [8] | PBM binding z-score [9] | PBM binding z-score [10] |
| --- | --- | --- | --- | --- | --- | --- | --- | --- | --- | --- |
| TCGAGTAGGTTAGTCGGTGCATTCAGCCAACATA | -0.341 | -0.428 | -0.522 | -0.341 | -1.16 | 0.254 | -0.329 | 0.678 | 1.05 | 0.958 |
| ATCTCTAGGTACAAGTTCAGTGAATCCCGAGGAT | 0.207 | 0.339 | 0.332 | 0.411 | 0.905 | 2.42 | 3.28 | 4.58 | 3.23 | 4.51 |
| ACTAGCAGGCCAACTTTGGGTCACTCAAACAAAG | 0.261 | 0.66 | 0.362 | 0.931 | -0.445 | 1.53 | 0.543 | 0.901 | -0.236 | 0.471 |
| AGAATGAGGTTATACGTAGCTCAGGGAAGAAAGT | 1.61 | 1.23 | -0.204 | 1.05 | -0.347 | 2.86 | 1.46 | 1.95 | 0.439 | 1.23 |
| AGAACGCGGGCACGCTGAGTTGATAGCAGAGTAG | -0.237 | -0.318 | -0.326 | -0.68 | -1.1 | -0.532 | 0.363 | -0.844 | -0.786 | -0.727 |
| ATCGAAAGGTCGTGAGGTGATTATACAGAAAGGC | 5.04 | 4.01 | 0.374 | 3.36 | 0.471 | 4.92 | 4.09 | 4.21 | 1.66 | 2.92 |
| CGAACTAGGTCAGAACAGGCCAGTGAAGGATGAT | 1.1 | 0.652 | -0.282 | 0.231 | -0.675 | 3.02 | 4.88 | 4.38 | 1.91 | 3.5 |
| CAAACTAGGTCACCGGAATGTCAAAGTCCGCATG | 4.57 | 3.52 | 0.679 | 2.64 | 0.303 | 5.44 | 8.97 | 7.22 | 5.76 | 7.24 |
| TAACCTAGGTCATGGGCCAGTATACCACGCGAAC | 5.24 | 4.78 | 1.74 | 3.44 | 0.868 | 4.78 | 5.73 | 5.21 | 2.54 | 4.41 |
